PubChem BioAssay (NCATS)
Inconclusive results are not listed. The source made the active and inactive calls. Unless noted, calls follow the shape of the dose curve; as a rule, active = well fitted curve in the direction sought with a large enough effect; inconclusive = small, poorly fitted or top-dose-only effect, or another doubt; inactive = no such curve, though single readings can be large; an effect the other way counts as inactive or inconclusive.

What was measured:
[1] = AP1 Signaling Pathway (AID 357; active = well fitted curve in either direction with a large enough effect, not every such curve was filed as active;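 also: ME-180 reporter cells stimulated with EGF at its EC50 level; % is scaled to controls: 0 for no effect and ±100 for the full control effect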); conditions: ME-180 AP-1-bla reporter, EGF-induced, beta-lactamase ratio, 5 h
Procedure, shortened: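 AP-1-bla ME-180 cells, Opti-MEM + 0.5% dialyzed FBS, plated overnight 37 °C. Cpd titration + EC50 EGF, 5 h 37 °C. CCF4 2.5 h RT; ex 405, em 460/530 ratio → %activity, AC50.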

[2] = Stat Signaling Pathway (AID 446; active = well fitted curve in either direction with a large enough effect, not every such curve was filed as active;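 also: ME-180 cervical cancer cells given 40 pM IL-6 alongside compound; SIE-controlled beta-lactamase reporter measured as 460/530 nm FRET emission ratio; % is scaled to controls: 0 for no effect and ±100 for the full control effect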); conditions: ME-180 SIE beta-lactamase reporter, IL-6 stimulated, 5 h
Procedure, shortened: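 ME-180 cells carrying a SIE-driven beta-lactamase reporter are stimulated with 40 pM IL-6 for 5 h at 37C in the presence of compound. The 460/530 nm FRET substrate ratio is read after 2.5 h at RT. Data are normalised to 300 pM IL-6 and to 125 nM JAK inhibitor controls.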

[3] = biological target: 3',5'-cyclic-AMP phosphodiesterase 4B (Homo sapiens) (UniProt Q07343); experiment: qHTS Assay for Inhibitors of PDE-IV (AID 607; active = well fitted activation curve with a large enough effect in the main read-out, with a control signal flat, not every such curve was filed as active; also: potency is read from the fitted curve at half-maximal effect)
Procedure, shortened: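 HEK293 ACTOne cells with CNG channel (1000/well), endogenous PDE4; membrane potential dye, compounds up to 22.9 uM final. Fluorescence Ex 535/Em 590; RO 20-1724 (100 uM final) as reference.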

[4] = biological target: Guanine nucleotide-binding protein G(i) subunit alpha-1 (Homo sapiens) (UniProt P63096); experiment: qHTS Assay for Inhibitors of RGS12 GoLoco Motif Activity (Green Fluorophore) (AID 879);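 also: 0% = labeled peptide with Gαi1 and full inhibition = labeled peptide alone without protein; negative values mean loss of peptide binding seen as reduced polarization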
Procedure, shortened: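 Fluorescence polarization assay: 50 nM Gαi1 with 10 nM FITC-labeled RGS12 GoLoco peptide in 10 mM Tris pH 7.5, 150 mM NaCl, 0.1 mM GDP, 0.05% NP40, 10 min at room temperature with compound.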

[5] = biological target: Pyruvate kinase (Leishmania mexicana) (UniProt Q27686); experiment: qHTS Validation Assay for Inhibitors of Leishmania Mexicana Pyruvate Kinase (AID 945);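 also: 0% = DMSO only neutral control wells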
Procedure, shortened: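 Eight-point qHTS titrations in triplicate, data normalized to DMSO neutral control. Reaction: 0.2 nM LmPYK E451W mutant, 0.5 mM PEP, 0.1 mM ADP, 7 mM MgCl2, pH 7.2, one hour at room temperature; luminescent ATP detection.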

[6] = biological target: Pyruvate kinase PKM (Homo sapiens) (UniProt P14618); experiment: qHTS Assay for Activators of Human Muscle Pyruvate Kinase (AID 954; active = well fitted curve in the direction sought with a large enough effect, not every such curve was filed as active;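 also: 0% = uninhibited enzyme and -100% = no enzyme or full thiadiazolimine inhibition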)
Procedure, shortened: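 Purified human PKM2 (0.1 nM) with 0.5 mM PEP (Km) and 0.1 mM ADP in 50 mM imidazole pH 7.2, KCl, MgCl2, 1 h at room temperature; ATP formed read by coupled luciferase luminescence. Normalized to no-enzyme/110 uM thiadiazolimine inhibition; 0.3 nM enzyme column for activation.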

[7] = biological target: Alpha-galactosidase A (Homo sapiens) (UniProt P06280); experiment: Counterscreen for Glucocerebrosidase Inhibitors: qHTS Assay for Human alpha-Galactosidase at pH 4.5 (AID 992); also: 0% is about no effect
Procedure, shortened: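 Human enzyme (2 nM) with 80 uM 4-methylumbelliferyl alpha-D-galactopyranoside in 50 mM citric acid, 0.005% Tween-20, pH 4.5, 20 min at room temperature. Compounds 0.7 nM–77 uM; fluorescence Ex 365/Em 440 after pH 10 stop; AC50 from Hill fits.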

[8] = qHTS for differential inhibitors of proliferation of Plasmodium falciparum line 7G8 (AID 1815);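 also: parasite growth measured after three days of incubation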; also: potency is read from the fitted curve at half-maximal effect;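 as to activity change, negative = inhibition: plate controls were vehicle wells for no effect and reference inhibitor wells for full effect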
[9] = qHTS for differential inhibitors of proliferation of Plasmodium falciparum line GB4 (AID 1816); conditions: Potency: Plasmodium falciparum GB4 proliferation inhibition;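 also: parasite growth measured after 72 h incubation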; also: potency is read from the fitted curve at half-maximal effect;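 as to activity change, negative = inhibition: 0% = vehicle DMSO and -100% = reference inhibitor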
[10] = qHTS for differential inhibitors of proliferation of Plasmodium falciparum line 3D7 (AID 1876); also: potency is read from the fitted curve at half-maximal effect;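 as to activity, negative = inhibition: parasite growth measured after three days of culture; 0% = vehicle wells and -100% = reference inhibitor wells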
[11] = qHTS for differential inhibitors of proliferation of Plasmodium falciparum line D10 (AID 1877);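 also: parasites grown with compound for 72 h before DNA staining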; also: potency is read from the fitted curve at half-maximal effect;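 as to activity change, negative = inhibition: plate controls were vehicle wells for no effect and reference inhibitor wells for full effect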
[12] = qHTS for differential inhibitors of proliferation of Plasmodium falciparum line W2 (AID 1883); conditions: Potency: Plasmodium falciparum W2 proliferation inhibition;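 also: parasites grown with compound for 72 h before lysis and staining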; also: potency is read from the fitted curve at half-maximal effect;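 as to activity change, negative = inhibition: 0% = vehicle wells and -100% = control inhibitor wells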
[13] = qHTS for differential inhibitors of proliferation of Plasmodium falciparum line HB3 (AID 1886); conditions: Potency: Plasmodium falciparum HB3 proliferation inhibition;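 also: parasites grown with compound for 72 h before SYBR Green readout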; also: potency is read from the fitted curve at half-maximal effect;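 as to activity change, negative = inhibition: plate controls were vehicle for no effect and reference inhibitor for full effect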
[14] = qHTS Assay for Modulators of Human Peripheral Myelin Protein 22 (PMP22) Expression/Activity (AID 1967; active = well fitted curve in the direction sought with a large enough effect in the signal ratio; the % refers to the signal ratio;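 also: 0% = untreated cells and 100% end not stated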)
Procedure, shortened: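 Luminescence ratio of Pmp22 promoter-driven green luciferase to EF-alpha-driven red luciferase, in engineered mouse MSC80 Schwann cells, served as read-out. Compounds were incubated 24h; untreated cells defined 0% Activity; curves were classified by r2, magnitude and activity.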

[15] = biological target: Ferritin light chain (Equus caballus) (UniProt P02791); experiment: qHTS Validation Assay for Identification of Novel General Anesthetics (AID 2323); also: % is scaled to controls: 0 for no effect and ±100 for the full control effect
Procedure, shortened: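 Fluorescence at 535 nm (excitation 380 nm) reported loss of 1-AMA binding to horse-spleen apoferritin (10 uM) in PBS with 50% saturated 1-aminoanthracene, after 10 min room-temperature incubation with compound; values from Hill fits of normalized response.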

[16] = biological target: RecQ-like DNA helicase BLM (Homo sapiens) (UniProt P54132); experiment: qHTS Validation Assay for Inhibitors of Bloom's syndrome helicase (BLM) (AID 2364);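 also: plate controls were DMSO vehicle for no effect and enzyme-free control for full effect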
Procedure, shortened: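 Forked 20-bp duplex substrate (200 nM, TAMRA/BHQ-2) plus 2 mM ATP added after 15 min compound preincubation with 50 nM enzyme, pH 8.0, poly(dI-dC) 2.5 ug/ml. Strand separation followed by fluorescence (525/598 nm) over 2 h, normalized to enzyme-free and DMSO controls.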

[17] = Quantitative high throughput screen for delayed death inhibitors of the malarial parasite plastid, 96 hour incubation (AID 488745); also: nearly all actives have a fitted effect of over 70% in size; also: potency is read from the fitted curve at half-maximal effect;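 as to activity change, negative = inhibition: luciferase-expressing P. falciparum in erythrocytes at 2% hematocrit and 0.1% parasitemia; % is scaled to controls: 0 for no effect and ±100 for the full control effect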
Procedure, shortened: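 Infected erythrocytes were added to compound in Albumax-supplemented RPMI 1640 at 0.1% parasitemia and 2% hematocrit (final), incubated 96 h at 37 C under 5% CO2, then luciferase reagent was added and luminescence measured.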

[18] = biological target: Thyrotropin-releasing hormone receptor (Homo sapiens) (UniProt P34981); experiment: qHTS for Small Molecule Agonists and Allosteric Enhancers of Human TRH Receptor: Validation Screen for Agonists (AID 493127;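 active = calcium activation more than 3 SD above the typical response in the agonist read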;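 also: intracellular calcium rise by fluo-8 fluorescence before TRH EC20 addition; 0% is about no effect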); conditions: TRH receptor agonist cell assay; at 2 µM; stronger effect = higher value
Procedure, shortened: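 Cells 2000/well, 10% FCS, 18 h 33.5C/5% CO2 → fluo-8 Ca dye, RT 30 min–1.5 h → FDSS baseline 10 × 1 s → compound added → 230 cycles (1 s/cycle) agonist mode. TRH controls.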

[19] = Quantitative high throughput screen for delayed death inhibitors of the malarial parasite plastid, 48 hour incubation (AID 488752); also: % is scaled to controls: 0 for no effect and ±100 for the full control effect; nearly all actives have a fitted effect of over 65% in size
Procedure, shortened: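 Readout is firefly luciferase luminescence from a reporter integrated into the parasite genome, with lower signal taken as inhibited growth. Infected red cells (0.1% parasitemia, 2% hematocrit final) are cultured with compound for one 48 h cycle at 37 C.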

[20] = biological target: Voltage-gated inwardly rectifying potassium channel KCNH2 (Homo sapiens) (UniProt Q12809); experiment: qHTS Assay for Small Molecule Inhibitors of the Human hERG Channel Activity (AID 588834);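 also: top concentration of the series differs between compounds; % is scaled to controls: 0 for no effect and ±100 for the full control effect; lower thallium flux fluorescence means stronger hERG block; nearly all actives have a fitted effect of over 50% in size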
Procedure, shortened: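 hERG-BacMam U2OS, 2000 cells/well; 0.7X FluxOR loading 1 hr RT dark; cpd ~10 min 37 °C; stim buffer; FDSS fluorescence 2 min @ 1 s; AC50 Hill fit.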

[21] = at 7.69 µM (top of the series) unless noted

Chain of Ferritin light chain (Equus caballus) (P02791 2-175 limits assumed): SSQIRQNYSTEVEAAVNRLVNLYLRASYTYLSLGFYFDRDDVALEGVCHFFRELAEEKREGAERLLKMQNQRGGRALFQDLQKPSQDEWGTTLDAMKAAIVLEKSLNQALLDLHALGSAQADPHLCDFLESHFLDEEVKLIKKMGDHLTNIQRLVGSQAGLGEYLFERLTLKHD
Chain of Thyrotropin-releasing hormone receptor (Homo sapiens) (P34981 whole entry, looked up): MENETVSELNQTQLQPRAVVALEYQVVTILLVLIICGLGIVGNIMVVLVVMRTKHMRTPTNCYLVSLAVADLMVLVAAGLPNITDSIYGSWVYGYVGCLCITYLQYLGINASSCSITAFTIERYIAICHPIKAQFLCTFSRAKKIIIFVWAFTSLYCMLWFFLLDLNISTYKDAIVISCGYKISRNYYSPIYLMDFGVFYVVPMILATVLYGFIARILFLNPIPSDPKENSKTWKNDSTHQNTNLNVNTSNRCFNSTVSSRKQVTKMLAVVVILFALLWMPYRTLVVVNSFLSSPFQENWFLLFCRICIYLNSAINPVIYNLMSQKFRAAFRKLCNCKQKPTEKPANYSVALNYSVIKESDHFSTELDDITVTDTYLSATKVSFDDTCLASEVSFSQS
Chain of Pyruvate kinase PKM (Homo sapiens) (P14618 whole entry, looked up): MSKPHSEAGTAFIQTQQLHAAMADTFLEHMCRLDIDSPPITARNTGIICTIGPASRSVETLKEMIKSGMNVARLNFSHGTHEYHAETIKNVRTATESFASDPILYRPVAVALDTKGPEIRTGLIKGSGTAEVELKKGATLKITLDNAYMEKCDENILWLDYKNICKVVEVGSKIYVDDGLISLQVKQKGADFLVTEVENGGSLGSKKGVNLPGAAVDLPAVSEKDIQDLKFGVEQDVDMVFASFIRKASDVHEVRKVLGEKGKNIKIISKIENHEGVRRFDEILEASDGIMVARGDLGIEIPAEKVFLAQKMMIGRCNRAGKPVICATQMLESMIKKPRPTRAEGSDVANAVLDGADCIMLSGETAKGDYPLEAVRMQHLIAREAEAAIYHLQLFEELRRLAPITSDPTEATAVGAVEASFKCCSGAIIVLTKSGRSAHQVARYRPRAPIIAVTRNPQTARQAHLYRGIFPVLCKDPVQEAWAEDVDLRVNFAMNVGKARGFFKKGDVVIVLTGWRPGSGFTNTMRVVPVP
Chain of Alpha-galactosidase A (Homo sapiens) (P06280 whole entry, looked up): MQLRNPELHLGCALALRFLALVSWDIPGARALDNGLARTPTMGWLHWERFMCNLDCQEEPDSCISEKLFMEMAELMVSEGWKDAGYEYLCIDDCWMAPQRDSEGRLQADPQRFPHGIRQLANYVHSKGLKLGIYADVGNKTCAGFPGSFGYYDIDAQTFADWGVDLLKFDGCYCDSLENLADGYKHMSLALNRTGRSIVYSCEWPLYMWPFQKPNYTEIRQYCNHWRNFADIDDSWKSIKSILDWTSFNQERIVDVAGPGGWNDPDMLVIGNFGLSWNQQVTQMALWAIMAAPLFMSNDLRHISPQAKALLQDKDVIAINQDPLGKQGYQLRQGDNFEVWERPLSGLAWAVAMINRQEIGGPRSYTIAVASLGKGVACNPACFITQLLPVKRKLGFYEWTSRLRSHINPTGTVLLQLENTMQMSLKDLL
Chain of 3',5'-cyclic-AMP phosphodiesterase 4B (Homo sapiens) (Q07343 whole entry, looked up): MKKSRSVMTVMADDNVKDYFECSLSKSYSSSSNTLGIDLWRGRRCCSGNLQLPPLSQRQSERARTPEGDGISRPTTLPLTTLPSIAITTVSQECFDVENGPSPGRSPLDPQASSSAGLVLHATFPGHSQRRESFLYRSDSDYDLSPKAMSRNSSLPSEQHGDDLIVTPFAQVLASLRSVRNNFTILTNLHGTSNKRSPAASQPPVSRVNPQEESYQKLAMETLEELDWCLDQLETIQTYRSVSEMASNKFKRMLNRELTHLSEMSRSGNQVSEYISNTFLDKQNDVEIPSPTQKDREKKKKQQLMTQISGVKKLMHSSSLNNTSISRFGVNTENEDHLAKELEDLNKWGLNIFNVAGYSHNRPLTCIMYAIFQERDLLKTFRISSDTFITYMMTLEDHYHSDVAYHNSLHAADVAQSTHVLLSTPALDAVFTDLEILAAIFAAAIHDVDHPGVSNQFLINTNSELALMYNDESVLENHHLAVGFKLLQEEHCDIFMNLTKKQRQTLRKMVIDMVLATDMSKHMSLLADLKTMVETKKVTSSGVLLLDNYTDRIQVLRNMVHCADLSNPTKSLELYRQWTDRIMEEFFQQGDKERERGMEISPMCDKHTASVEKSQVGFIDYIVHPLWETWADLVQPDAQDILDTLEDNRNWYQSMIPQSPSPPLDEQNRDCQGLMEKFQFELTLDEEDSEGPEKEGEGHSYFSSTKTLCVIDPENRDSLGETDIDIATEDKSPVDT
Chain of Voltage-gated inwardly rectifying potassium channel KCNH2 (Homo sapiens) (Q12809 whole entry, looked up): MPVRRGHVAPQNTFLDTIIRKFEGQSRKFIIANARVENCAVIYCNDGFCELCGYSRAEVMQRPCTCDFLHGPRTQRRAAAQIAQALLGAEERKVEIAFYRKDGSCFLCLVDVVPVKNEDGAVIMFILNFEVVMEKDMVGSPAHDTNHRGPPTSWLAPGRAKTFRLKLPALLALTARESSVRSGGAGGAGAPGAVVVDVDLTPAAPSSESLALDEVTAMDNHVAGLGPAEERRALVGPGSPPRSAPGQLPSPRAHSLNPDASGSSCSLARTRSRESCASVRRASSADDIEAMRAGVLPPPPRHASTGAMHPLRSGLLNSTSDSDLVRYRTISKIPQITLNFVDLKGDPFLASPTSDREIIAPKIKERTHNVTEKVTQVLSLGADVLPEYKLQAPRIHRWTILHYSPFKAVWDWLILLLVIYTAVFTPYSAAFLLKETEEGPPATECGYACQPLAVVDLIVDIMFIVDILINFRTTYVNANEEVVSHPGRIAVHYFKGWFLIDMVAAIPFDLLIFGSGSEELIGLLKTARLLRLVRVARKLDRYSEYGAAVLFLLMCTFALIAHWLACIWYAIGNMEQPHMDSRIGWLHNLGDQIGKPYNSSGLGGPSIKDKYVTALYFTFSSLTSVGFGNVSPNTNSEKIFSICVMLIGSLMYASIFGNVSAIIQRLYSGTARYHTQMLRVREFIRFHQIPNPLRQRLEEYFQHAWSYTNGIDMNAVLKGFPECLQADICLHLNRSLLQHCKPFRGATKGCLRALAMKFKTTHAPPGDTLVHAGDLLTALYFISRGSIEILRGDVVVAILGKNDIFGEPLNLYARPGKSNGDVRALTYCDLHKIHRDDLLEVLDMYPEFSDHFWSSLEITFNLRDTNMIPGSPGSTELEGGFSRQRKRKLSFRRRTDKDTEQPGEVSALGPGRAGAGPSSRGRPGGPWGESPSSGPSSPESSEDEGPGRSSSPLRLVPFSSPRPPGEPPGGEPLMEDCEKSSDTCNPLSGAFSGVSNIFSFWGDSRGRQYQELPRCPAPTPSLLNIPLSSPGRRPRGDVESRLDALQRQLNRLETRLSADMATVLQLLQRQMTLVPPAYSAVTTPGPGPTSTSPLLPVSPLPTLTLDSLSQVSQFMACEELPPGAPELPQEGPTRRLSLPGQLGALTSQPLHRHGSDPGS
Chain of Guanine nucleotide-binding protein G(i) subunit alpha-1 (Homo sapiens) (P63096 whole entry, looked up): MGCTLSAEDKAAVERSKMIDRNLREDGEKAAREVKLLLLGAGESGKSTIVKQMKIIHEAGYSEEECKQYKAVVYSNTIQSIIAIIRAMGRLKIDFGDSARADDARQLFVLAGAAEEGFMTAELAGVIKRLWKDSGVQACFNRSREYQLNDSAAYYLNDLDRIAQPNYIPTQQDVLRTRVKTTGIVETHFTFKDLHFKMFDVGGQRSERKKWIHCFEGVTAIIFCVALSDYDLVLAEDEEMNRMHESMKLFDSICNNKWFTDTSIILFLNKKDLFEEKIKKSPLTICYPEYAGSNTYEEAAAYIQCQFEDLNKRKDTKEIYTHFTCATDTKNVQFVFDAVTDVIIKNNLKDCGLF
Chain of Pyruvate kinase (Leishmania mexicana) (Q27686 2-499 E452W): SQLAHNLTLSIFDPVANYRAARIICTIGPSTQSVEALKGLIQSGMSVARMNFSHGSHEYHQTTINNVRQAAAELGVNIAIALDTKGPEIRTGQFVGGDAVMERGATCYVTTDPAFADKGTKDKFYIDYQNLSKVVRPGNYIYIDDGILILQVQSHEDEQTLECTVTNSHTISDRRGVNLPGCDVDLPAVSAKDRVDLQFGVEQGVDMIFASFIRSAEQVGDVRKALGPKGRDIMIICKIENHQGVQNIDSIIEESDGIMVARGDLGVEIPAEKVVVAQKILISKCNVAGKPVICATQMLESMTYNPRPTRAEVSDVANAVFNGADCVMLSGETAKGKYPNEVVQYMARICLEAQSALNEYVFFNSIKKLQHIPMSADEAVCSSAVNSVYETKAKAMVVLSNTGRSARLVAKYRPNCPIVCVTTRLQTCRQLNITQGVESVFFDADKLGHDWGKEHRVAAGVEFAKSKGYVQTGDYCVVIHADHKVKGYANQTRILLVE

N=C(N)SCCc1cccc(CCSC(=N)N)c1
inactive: activity change, negative = inhibition [1, 21] 7.41% [at 38 µM] | activity, negative = inhibition [2, 21] 0.643% [at 38 µM] | Potency [3] | outcome [4] | Potency [5] | outcome [6] | outcome [7] | outcome [14] | outcome [15] | Potency [16] | activation [18] 0.562%
active: Potency [8] 6.31 µM | Potency [9] 2.24 µM | Potency [10] 3.16 µM | Potency [11] 10 µM | Potency [12] 1 µM | Potency [13] 8.91 µM | Potency [17] 13.1 µM

N=C1Sc2ccccc2C2=NCCCN12
inactive: activity change, negative = inhibition [1, 21] 18% [at 38 µM] | activity, negative = inhibition [2, 21] -18.9% [at 38 µM] | Potency [3] | outcome [4] | Potency [5] | outcome [6] | outcome [7] | Potency [10] | Potency [11] | outcome [15] | Potency [16] | Potency [17] | Potency [19] | activation [18] 0.125% | Potency [20]

Cc1ccccc1N1CCN(S(=O)(=O)C[C@]23CCC(CC2NC(=O)[C@@H](N)CCS(C)(=O)=O)C3(C)C)CC1 (some centres undefined)
inactive: Potency [10] | Potency [13] | outcome [15] | Potency [17] | Potency [19] | activation [18] 1% | Potency [20]
active: Potency [12] 12.6 µM

O=C(O)CC[C@H](NC(=O)c1ccccc1C(=O)O)C(=O)O
inactive: Potency [8] | Potency [9] | Potency [10] | Potency [11] | Potency [12] | Potency [13] | outcome [14] | outcome [15] | Potency [17] | Potency [19] | activation [18] 0.188% | Potency [20]

OC[C@H]1O[C@@H](n2cnc3c(Nc4ccccc4)ncnc32)[C@H](O)[C@H]1O
inactive: Potency [8] | Potency [9] | Potency [10] | Potency [11] | Potency [12] | Potency [13] | outcome [15] | Potency [16] | Potency [19] | activation [18] 0.188% | Potency [20]

CN1C(=O)CCC1c1cccnc1 (centres undefined)
inactive: Potency [8] | Potency [9] | Potency [11] | Potency [13] | outcome [14] | outcome [15] | Potency [16] | Potency [19] | activation [18] 1.19%

Cc1cn([C@H]2C[C@@H](N=[N+]=[N-])[C@@H](CO)O2)c(=O)[nH]c1=O
inactive: Potency [8] | Potency [9] | Potency [10] | Potency [11] | Potency [12] | Potency [13] | outcome [15] | Potency [17] | Potency [19] | Potency [20]

CC(=O)O[C@H]1C[C@@H]2CCC3C(CC[C@@]4(C)[C@H]3C[C@H]([N+]3(C)CCCCC3)[C@@H]4OC(C)=O)[C@@]2(C)C[C@@H]1[N+]1(C)CCCCC1 (some centres undefined)
inactive: Potency [8] | Potency [9] | Potency [13] | outcome [14] | outcome [15] | Potency [16] | Potency [19] | activation [18] 0.25% | Potency [20]

COc1cc(=O)n(C)c2c(OCC(O)C(C)(C)O)cccc12 (centres undefined)
inactive: Potency [8] | Potency [9] | Potency [10] | Potency [11] | Potency [12] | Potency [13] | outcome [14] | outcome [15] | Potency [17] | Potency [19] | activation [18] 0.812% | Potency [20]

Nc1ncnc2c1ncn2[C@@H]1O[C@H](C(=O)NC2CC2)[C@H](O)[C@H]1O
inactive: Potency [8] | Potency [9] | Potency [10] | Potency [11] | Potency [13] | outcome [14] | outcome [15] | Potency [17] | Potency [19] | activation [18] 1.12% | Potency [20]

CNc1ncnc2c1ncn2[C@@H]1O[C@H](CO)[C@H](O)[C@H]1O
inactive: Potency [8] | Potency [9] | Potency [10] | Potency [11] | Potency [12] | Potency [13] | outcome [15] | activation [18] 1.06% | Potency [20]

CN1C2CC(OC(=O)C(CO)c3ccccc3)CC1C1OC12 (centres undefined)
inactive: Potency [8] | Potency [10] | Potency [11] | Potency [13] | outcome [14] | Potency [17] | Potency [19]

CC(C)C1NC(=O)[C@H](CCCCN)NC(=O)[C@@H](Cc2c[nH]c3ccccc23)NC(=O)[C@H](Cc2ccc(O)cc2)NC(=O)[C@H](C)N(C)C(=O)[C@H](Cc2ccccc2)NC1=O (some centres undefined)
inactive: Potency [8] | Potency [9] | Potency [10] | Potency [11] | Potency [13] | Potency [16] | Potency [17] | Potency [19] | activation [18] -0.438% | Potency [20]

NCCC(=O)NCCc1cnc[nH]1
inactive: activity change, negative = inhibition ([1]; at 17.2 µM (top of the series)) -8.55% | activity change, negative = inhibition ([1]; at 38 µM (top of the series)) 7.43% | activity, negative = inhibition ([2]; at 17.2 µM (top of the series)) 9.79% | activity, negative = inhibition ([2]; at 38 µM (top of the series)) -27.3% | Potency [3] | outcome [4] | Potency [5] | outcome [6] | outcome [7] | Potency [8] | Potency [9] | Potency [10] | Potency [11] | Potency [12] | Potency [13] | outcome [14] | outcome [15] | Potency [17] | Potency [19] | activation [18] 1% | Potency [20]

NC(=NCCC[C@H](N)C(=O)O)NO
inactive: activity change, negative = inhibition [1, 21] -0.154% [at 38 µM] | activity, negative = inhibition [2, 21] -18.2% [at 38 µM] | Potency [3] | outcome [4] | Potency [5] | outcome [6] | outcome [7] | Potency [8] | Potency [9] | Potency [10] | Potency [11] | Potency [12] | Potency [13] | outcome [14] | outcome [15] | Potency [16] | Potency [17] | Potency [19] | activation [18] 0.812% | Potency [20]

CNC(=O)[C@H]1O[C@@H](n2cnc3c(NCc4cccc(I)c4)ncnc32)[C@H](O)[C@H]1O
active: Potency [8] 7.94 µM | Potency [12] 8.91 µM
inactive: outcome [15] | Potency [17] | Potency [19] | activation [18] 1.38% | Potency [20]

CCn1c(=O)c2[nH]c(-c3ccccc3)nc2n(CC)c1=O
inactive: activity change, negative = inhibition [1, 21] -2.19% [at 38 µM] | activity, negative = inhibition [2, 21] 6.25% [at 38 µM] | outcome [4] | Potency [5] | outcome [6] | outcome [7] | Potency [9] | Potency [10] | Potency [11] | Potency [13] | Potency [16] | Potency [19] | activation [18] 0.688%
active: Potency [3] 2 µM

O=[N+]([O-])c1ccc(CSc2ncnc3c2ncn3[C@@H]2O[C@H](CO)[C@H](O)[C@H]2O)cc1
inactive: Potency [9] | Potency [11] | outcome [14] | Potency [17] | Potency [19] | activation [18] 0.688%
